Compound activity as filed in PubChem.
APP 5UTR inh – APP translation inhibition; SH-SY5Y APP 5'UTR-luciferase reporter, luminescence; inhibition, % at 2 µM; 190,000 compounds, 0.82% hits; AID 1285;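 active = inhibition above a set limit, derived from the sample mean plus 3 SD, cut at about 45% in these data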
Ba/F3 V617F tox – lowers viability of Ba/F3 cells expressing EpoR and JAK2V617F; ATP luminescence; inhibition, % at 5.6 µM; 220,000 compounds, 1.1% hits; AID 1446;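 active = inhibition above the campaign mean plus 3 SD over all tested compounds, cut at about 24% in these data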;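 also: cytokine-independent growth of Ba/F3 cells driven by EpoR plus mutant JAK2; 0% = DMSO-treated cells and 100% = JAK inhibitor I control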
BaF3 parental – counter-screen for JAK2V617F inhibitors: parental Ba/F3 viability inhibitors | AID 1486 | 220,000 compounds, 1.1% hits | inhibition, % at 5.6 µM | CellTiter-Glo ATP luminescence;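 active = inhibition above a per-campaign cutoff, the mean inhibition of all tested compounds plus 3 SD, cut at about 27% in these data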;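 also: 0% = DMSO wells and 100% = JAK Inhibitor I control wells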
KLF5 inh – inhibitors of KLF5 expression. 290,000 compounds, 0.23% hits. inhibition, % at 5 µM. DLD-1 KLF5 promoter-luciferase reporter, luminescence;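 active = inhibition above a per-plate limit of that plate's mean compound inhibition plus 3 SD, cut at about 60% in these data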;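 also: 0% = DMSO wells and 100% = LY294002 at 200 µM; higher means less KLF5 promoter-driven luciferase light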
IEC-6 tox – counter-screen for KLF5 inhibitors: cytotoxicity in IEC-6 cells; IEC-6 cytotoxicity, luminescence viability; inhibition, % at 5 µM; 290,000 compounds, 0.78% hits; AID 1825; in the data active = inhibition above about 22%;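 also: 0% = plate median of test compound wells and 100% = cytotoxic reference compound wells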
Numbers without * were called inactive; . = no result shown. A selection: hits, their analogues and other compounds. The true share with any hit is near 1.8%.

SMILES	APP 5UTR inh	Ba/F3 V617F tox	BaF3 parental	KLF5 inh	IEC-6 tox
Cc1cc(NC(=O)c2cccs2)n(-c2nc3ccccc3[nH]2)n1	10	-1	7	-10	-9
CCCCCCCCCCOC(=O)Cn1c(COc2ccccc2OC)[n+](C)c2ccccc21	.	.	.	25	12
CCOc1ccccc1CN1CCN(C/C=C/c2ccc(OC)cc2)CC1CCO (stereo not drawn)	15	4	43*	10	11
CSC1=NC(C(Cl)(Cl)Cl)N=C(c2ccc(C)cc2)N1 (stereo not drawn)	71*	83*	64*	53	58*
CCC(C)(C)c1ccc(Oc2cccc(C(=O)O)c2)cc1	.	-1	-4	-173	0
O=C(CNS(=O)(=O)c1c(Cl)cccc1Cl)OCC(=O)N1CCN(c2ccccc2)CC1	0	-1	3	-14	-6
COc1ccc(NS(=O)(=O)c2cccc(NC(=O)c3ccc(S(=O)(=O)N4CCCCCC4)cc3)c2)cc1	22	42*	44*	-19	11
N=c1c2c(n(Cc3ccc(Cl)c(Cl)c3)c3c1CCC3)CCCC2	12	88*	76*	35	-1
CC1(C)CC(=O)C(C(C2=C(O)CC(C)(C)CC2=O)c2ccc(O)c([N+](=O)[O-])c2)=C(O)C1	-18	3	94*	-19	-5
O=C(N/N=C/c1ccc(F)cc1)c1sccc1OCc1ccc(F)cc1	-4	2	-1	-41	-4
Clc1cccc(Cl)c1Cn1nnc(N2CCCC2)n1	.	34*	61*	-26	0
COc1cc(C(=O)N2CCN(c3cc(Cl)ccc3Cl)CC2)cc(OC)c1OC	-2	65*	63*	49	61*
CCN(CC)CCCNC(=O)c1cc2c(-c3ccc(Cl)cc3)nn(C)c2s1	-3	7	29*	-14	14
Cc1cccc(N(CC(=O)NC2CCCCC2)C(=O)c2csnn2)c1	.	.	.	-43	-6
CC(=O)c1ccc(NS(=O)(=O)c2ccc(-c3cnc(C4CC4)o3)cc2)cc1	.	.	.	-3	2
CC1C/C(=C/c2ccncc2)C(=O)/C(=C/c2ccncc2)C1 (stereo not drawn)	95*	15	-2	58	22
CC(C)NC(=O)Cn1c(SCC(=O)N2c3ccccc3CC2C)nc2ccccc21 (stereo not drawn)	0	3	95*	-33	-4
FC(F)Sc1ccc(-n2cc(-c3ccc(Cl)cc3)[n+]3c2CCC3)cc1	4	25*	36*	6	2
CCOC(=O)N1CCC(NC(=O)c2ccc3c(c2)sc2nc(-c4ccc(OC)cc4)cn23)CC1	-1	0	27*	-2	2
CCCN1CCC(=NNc2ccc(S(=O)(=O)N(CC)CC)cc2[N+](=O)[O-])CC1	53*	2	11	-4	-1
O=C(O)c1cccc(-c2ccc(/C=N/NC(=O)c3cccnc3)o2)c1	-5	0	28*	-47	-7
c1csc(CNc2ncnc3sccc23)c1	3	34*	36*	-24	8
COc1ccc(C2(O)CN(c3ccc(C)cc3)C3=[N+]2CCCC3)cc1 (stereo not drawn)	2	17	34*	9	-4
COC(=O)Cn1c2ccc(Cl)cc2c2nc(C)sc21	.	-3	-2	-8	-4
CCCCCNS(=O)(=O)c1cc2c3c(c1)CCC(=O)N3CCC2	.	.	.	-30	-3
SMILES	APP 5UTR inh	Ba/F3 V617F tox	BaF3 parental	KLF5 inh	IEC-6 tox
Cc1noc(C)c1CSc1nc2[nH]ncc2c(=O)n1-c1ccccc1	94*	70*	73*	74*	82*
CCN1CCN(c2ccc(NC(=O)c3ccc(Br)o3)cc2)CC1	.	.	.	-93	-3
CC(C)CC(=O)NC(=S)Nc1ccccc1C(=O)Nc1ccccc1	-8	-3	7	-34	0
O=C(O)c1ccc2c(c1)C(=O)N(c1ccc(OCc3ccccc3)cc1)C2=O	.	.	.	6	-1
Cc1ccc(NC(=S)N=Nc2c(O)n(C)c3ccc(S(=O)(=O)N4CCOCC4)cc23)cc1C	70*	-1	2	8	-3
CCCc1nc(SCC(=O)Nc2cc(C)on2)c2ccccc2n1	-4	5	5	7	12
CC1CCCC(NC(=O)CSc2ccc(F)cc2)C1C (stereo not drawn)	-4	-2	6	-22	4
O=C(c1cc(COc2ccc3ncccc3c2)on1)N1CCC(O)CC1	-4	0	3	-27	1
Oc1c(Cl)cc(Cl)c2cccnc12	5	2	6	-7	0
CC1(C)C2CC=C(/C=N/NC(=S)Nc3cccnc3)C1C2 (stereo not drawn)	-18	-2	4	-4	-6
COc1ccc(OC)c(NC(=O)CS(=O)(=O)Cc2ccccc2)c1	.	.	.	-30	2
Cc1cccc(N2CC(O)(c3cccs3)[N+]3=C2CCCC3)c1 (stereo not drawn)	-9	26*	36*	11	11
CC(=O)NC12CC3CC(C1)CC(C(=O)N(C)Cc1cccc(Cl)c1Cl)(C3)C2	.	.	.	-12	0
O=C(O)COc1ccc(-c2nccc(-c3ccccn3)n2)cc1	63*	-3	-1	11	-2
Cn1c(/C=C/c2ccc([N+](=O)[O-])o2)nc2ccccc2c1=O	37	87*	67*	-21	6
CC(Cn1nnc2ccccc21)C(=O)O (stereo not drawn)	-7	-4	0	-10	-1
Cc1ccc(/C=N/NC(=S)NC(C)C)o1	72*	0	2	-31	-3
CCn1c(CNc2ccc(F)cc2)nnc1SCCN1CCCCC1	-7	-3	93*	-17	-2
COc1ccc(CC(=O)NNC(=O)c2ccc(Br)o2)cc1	.	.	.	10	2
Cc1cc(C)cc(C(=O)OCC(=O)NCc2cccs2)c1	-1	-4	2	27	3
O=C(c1ccccn1)N(Cc1ccco1)C1(C(=O)NC2CCCC2)CCCCC1	9	6	45*	18	0
CN1/C(=C\C(=O)COc2ccc3c(c2)OCO3)C(C)(C)c2ccccc21	3	64*	62*	-9	0
Cc1cc(C)cc(NC(=O)C2CCN(S(=O)(=O)c3ccc4c(c3)NC(=O)C(C)S4)CC2)c1 (stereo not drawn)	.	.	.	-13	-3
Cc1ccc(C(c2nnnn2C2CCCC2)N2CCc3ccccc32)cc1 (stereo not drawn)	-11	6	40*	-11	0
C#CC[N+](CC)(CC)CC#Cc1ccccc1	.	59*	62*	7	1
CCOC(=O)C1=C(C)N(C)C(=O)NC1c1c(O)ccc2ccccc12 (stereo not drawn)	.	.	.	-12	2
Cc1sc(NC(=O)CCCC(=O)O)c(C(N)=O)c1-c1ccccc1	49*	-1	5	-25	-2
CCC(CC)NC(=O)c1cc([N+](=O)[O-])ccc1N1CCOCC1	-1	-5	4	-11	-4
O=C(c1ccc(Cl)cc1)N1CCN(c2ncccn2)CC1	.	.	.	-13	2
CCCCCCCOC(=O)C[N+](C)(C)CCOC1CC2CCC1(C)C2(C)C (stereo not drawn)	10	101*	85*	3	4
